# Laboratory results taken from the supplement of paper PMC6555819.
# Legend:
# Assay in all cases: PBM binding z-score (relative to random genomic background probes); higher = stronger binding; sequences stand for … in GC…GCGATTGACAGCGTAGAATGAAGG
# [1] = system: PPARg:RXRa DBDmut IVT, anti-RXR (DBD mutation: RXRa K156A/R161A, NR concentration 270 nM, RXRa partner concentration 90 nM)
# Method in brief: (§1)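 Each nuclear receptor dimer, without ligand, was incubated for 1 h on custom Agilent 4×180K protein-binding microarrays. Binding was detected with antibodies against each partner (one per run), and scanned fluorescence was regression-normalized. The binding z-scores are referenced to random human genomic background probes.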
# [2] = system: PPARg:RXRa IVT, anti-PPARg (NR concentration 270 nM, RXRa partner concentration 90 nM)
# Method in brief: as §1
# [3] = system: PPARg DBDmut:RXRa IVT, anti-PPARg (DBD mutation: PPARg1 K132A/R137A, NR concentration 270 nM, RXRa partner concentration 90 nM)
# Method in brief: as §1
# [4] = system: PPARg DBDmut IVT, anti-PPARg (DBD mutation: PPARg1 K132A/R137A, NR concentration 270 nM)
# Method in brief: as §1
# [5] = system: PPARg homodimer (NR concentration 180 nM)
# Method in brief: as §1
# [6] = system: PXR:RXRa (NR concentration 270 nM, RXRa partner concentration 90 nM)
# Method in brief: as §1
# [7] = system: PXR homodimer (NR concentration 270 nM)
# Method in brief: as §1
# [8] = system: RARa:RXR (NR concentration 270 nM, RXRa partner concentration 90 nM)
# Method in brief: as §1
# [9] = system: RARa homodimer (NR concentration 270 nM)
# Method in brief: as §1
# [10] = system: RARb:RXRa (NR concentration 270 nM, RXRa partner concentration 90 nM)
# Method in brief: as §1
# [11] = system: RARb homodimer (NR concentration 270 nM)
# Method in brief: as §1
# [12] = system: RARg:RXRa (NR concentration 270 nM, RXRa partner concentration 90 nM)
# Method in brief: as §1
# [13] = system: RARg homodimer (NR concentration 270 nM)
# Method in brief: as §1
# [14] = system: RXRa DBDmut IVT, anti-RXR (DBD mutation: RXRa K156A/R161A, NR concentration 90 nM)
# Method in brief: as §1
# [15] = system: RXRa homodimer (NR concentration 180 nM)
# Method in brief: as §1
# [16] = system: THRa:RXRa (NR concentration 90 nM, RXRa partner concentration 90 nM)
# Method in brief: as §1
# [17] = system: THRa homodimer (NR concentration 90 nM)
# Method in brief: as §1
# [18] = system: VDR:RXRa (NR concentration 270 nM, RXRa partner concentration 90 nM)
# Method in brief: as §1
# [19] = system: VDR homodimer (NR concentration 270 nM)
# Method in brief: as §1
Sequence,PBM binding z-score [1],PBM binding z-score [2],PBM binding z-score [3],PBM binding z-score [4],PBM binding z-score [5],PBM binding z-score [6],PBM binding z-score [7],PBM binding z-score [8],PBM binding z-score [9],PBM binding z-score [10],PBM binding z-score [11],PBM binding z-score [12],PBM binding z-score [13],PBM binding z-score [14],PBM binding z-score [15],PBM binding z-score [16],PBM binding z-score [17],PBM binding z-score [18],PBM binding z-score [19]
CGAACTAGGTCTTTGACAGGACAGTGAATAGTAA,4.79,3.63,0.956,0.308,0.0171,-0.285,-0.19,0.0375,-0.136,0.0398,0.139,0.112,0.193,0.262,-0.252,0.309,-0.0353,-0.318,-0.305
TCTTGTAGATCAACAGGAGGTTAAGAATGATCGA,1.72,0.852,0.795,0.577,0.581,0.825,0.00794,0.975,0.614,0.678,0.596,1.13,0.374,0.333,0.964,0.774,-0.347,0.56,0.202
CGAACTAGGTCATTGACAGGACAGTAAATAGTAA,8.11,7.89,2.15,1.51,1.72,1.89,0.641,2.43,-0.0635,3.81,2.73,4.76,4.54,2.6,2.84,2.74,0.723,2.34,1.03
CGTCCAAGGTCAGAGAGGCCAGTGAATGCCGAGT,2.19,2.04,-0.142,-0.792,1.17,2.83,2.62,2.56,-0.0378,4.62,4.08,4.46,5.6,2.66,3.4,3.28,1.86,5.4,2.3
CTACCAAGGTGAACAAGGTTGTTGATTACTATTC,2.39,2.42,-0.144,0.038,0.436,1.04,0.435,0.73,0.287,1.57,1.02,0.783,0.877,0.73,0.747,2.05,0.944,4.05,0.267
ACTAGCAGGCCAAGTTTGGGTCACTCGAACAAAG,1.03,1.36,-0.745,-0.0393,0.399,0.625,-0.591,1.12,-0.754,1.68,2.15,2.31,1.59,-0.0795,0.694,2.42,0.889,0.392,0.0508
TCTATTAGTTGCTTAGGGCAACCGAAACAGCGGA,2.15,0.552,0.453,1.28,0.448,0.524,0.123,0.386,0.367,0.946,0.716,0.433,0.547,1.23,0.549,0.996,0.379,0.49,0.236
ATCTCTAGGTAACAAGTTCGGTGAAAGAGAGGAC,3.31,2.96,1.06,0.893,1.01,0.677,0.713,0.675,0.59,0.969,1.21,0.788,0.885,0.327,0.444,1.48,0.922,0.955,1.22
GGAACGAGGGCATTCGAGTTGATAGGATGGCGAT,2.57,2.23,-0.409,-0.611,0.00316,3.7,1.31,0.433,-0.456,1.75,0.729,1.11,1.28,3.32,0.734,3.21,-0.299,3.74,2.9
TCTGCTAGGTCAGTTGGTCAGCTAACGAGCTGCC,2.77,3.08,-0.303,0.752,0.0124,0.0781,-0.754,0.864,-0.941,3.35,2.55,2.58,3.5,0.411,1.02,1.36,-0.176,0.166,-0.401
TCTCGGAGGACACGAAGGTGAGAGCTTTCCAGAG,1.32,0.688,-0.824,-1.52,-0.651,-0.315,-0.615,-0.0834,-0.906,1.69,1.24,0.731,1.55,0.225,0.152,1.48,0.357,-0.377,-0.501
TAGCCTAGGTCATTCGGGCCAGTATAGTGTCGGC,1.8,2.76,-0.115,-0.745,0.969,2.11,0.189,2.39,-0.428,3.74,3.25,3.72,4.17,1.79,3.07,3.16,1.11,3.94,1.49
GCTGCTAGGTCAACTGGTGGTCAGCTAAAGCTCG,4.77,4.33,-0.118,-0.735,2.55,1.61,-0.644,3.34,-0.0343,4.23,3.61,5.52,5.36,1.53,2.88,3.02,0.794,1.64,0.0223
AATACAGGGTCACCAGGCCAGAGTAGGTACGAAT,3.62,5.06,1.5,0.986,2.07,4.02,0.26,5.4,0.737,4.53,3.63,6.17,6.17,2.62,7.47,3.85,1.88,4.82,2.7
AGAATGAGGTTATACATAGATCAGGGAAGAAAGT,2.35,1.91,1.44,1.27,1.21,1.43,0.76,1.9,0.765,1.6,0.905,2.03,1.38,1.27,2.42,2.19,0.855,1.5,1.24
